Measured values as given in PubChem BioAssay (EPA / NIEHS).
Inconclusive results are not listed. Active and inactive are the calls of the source. How the source made its calls: active means hit-call score of the fitted dose curve at least 0.9, where 1 is the maximum; inconclusive means response in the unintended direction; inactive means score below 0.9.

Columns and labels:
[1] = target: human Janus Kinase 2 (Jak2), JAK2 (gene 3717) (UniProt O60674); experiment: NVS_ENZ_hJak2: NovaScreen (NVS) Enzymatic Assay for human Janus Kinase 2 (Jak2) (AID 2283169)
How it was run: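 Cell-free recombinant human JAK2 enzyme activity assay, fluorescence/electrophoretic mobility shift read 1 h after dosing. Screened in duplicate at 25 uM, then concentration-response up to 50 uM; activity as signal loss relative to DMSO.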

[2] = target: Mitogen-activated protein kinase 3 (Homo sapiens) (UniProt P27361); experiment: NVS_ENZ_hMAPK3: NovaScreen (NVS) Enzymatic Assay for human Mitogen-Activated Protein Kinase 3 (MAPK 3) (AID 2283177)
How it was run: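 Cell-free enzymatic assay with recombinant protein and specific substrate; fluorescence and electrophoretic mobility shift read-out 1 h after dosing. Primary screen duplicate at 25 uM; actives then run in concentration-response up to 50 uM, loss of signal versus DMSO.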

[3] = target: human Ephrin type-A Receptor 1 (EphA1), EPHA1 (gene 2041) (UniProt P21709); experiment: NVS_ENZ_hEphA1: NovaScreen (NVS) Enzymatic Assay for human Ephrin type-A Receptor 1 (EphA1) (AID 2283158);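 further: activity is signal loss versus DMSO meaning EphA1 kinase inhibition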
How it was run: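 Recombinant kinase, fluorescent substrate, mobility-shift separation, fluorescence read at 1 h. Single-point duplicates at 25 uM; hits (e.g., ≥30% inhibition) run singleton concentration-response, max 50 uM. DMSO = negative control/baseline.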

[4] = target: human Phosphoinositide 3-kinase alpha (PI3Ka), PIK3CA (gene 5290) (UniProt P42336); experiment: NVS_ENZ_hPI3Ka: NovaScreen (NVS) Enzymatic Assay for human Phosphoinositide 3-kinase alpha (PI3Ka) (AID 2283196)
How it was run: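 Enzyme activity as fluorescence after mobility-shift separation of substrate and product, 1 h reaction, recombinant human PI3Kα; concentration-response to 50 uM max for chemicals passing a 25 uM duplicate screen.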

[5] = target: Protein deacetylase HDAC6 (Homo sapiens) (UniProt Q9UBN7); experiment: NVS_ENZ_hHDAC6: NovaScreen (NVS) Enzymatic Assay for human Histone Deacetylase 6 (HDAC6) (AID 2283164)
How it was run: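 Recombinant human HDAC6 with fluorescent substrate, 1 h; product separated from substrate by electrophoretic mobility shift. Primary screen in duplicate at 25 uM; actives retested singly in concentration-response up to 50 uM, fitted relative to DMSO.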

[6] = target: Glycogen synthase kinase-3 beta (Homo sapiens) (UniProt P49841); experiment: NVS_ENZ_hGSK3b: NovaScreen (NVS) Enzymatic Assay for human Glycogen Synthase Kinase-3 beta (GSK3b) (AID 2283165)
How it was run: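 Recombinant enzyme with specific fluorescent substrate, 1 h, product separated by electrophoretic mobility shift. Primary duplicate screen at 25 uM; actives (e.g. 30% inhibition) followed in singleton concentration-response to 50 uM. Signal loss fitted versus DMSO.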

[7] = target: human Matrix Metalloproteinase-7 (MMP7), MMP7 (gene 4316) (UniProt P09237); experiment: NVS_ENZ_hMMP7: NovaScreen (NVS) Enzymatic Assay for human Matrix Metalloproteinase-7 (MMP7) (AID 2283183)
How it was run: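 Cell-free fluorescence enzymatic assay read 1 h after compound addition, activity loss analyzed against DMSO. Primary duplicate testing at 25 uM; compounds meeting threshold rerun in singleton concentration-response up to 50 uM.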

[8] = target: human Phosphodiesterase 10 (PDE10), PDE10A (gene 10846) (UniProt Q9Y233); experiment: NVS_ENZ_hPDE10: NovaScreen (NVS) Enzymatic Assay for human Phosphodiesterase 10 (PDE10) (AID 2283195)
How it was run: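 PDE10A, cell-free; 1 h incubation; fluorescence intensity + electrophoretic mobility shift separating substrate/product; DMSO = baseline; 25 uM duplicate primary, CRC up to 50 uM.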

[9] = target: human MET Proto-Oncogene, Receptor Tyrosine Kinase (MET), MET (gene 4233) (UniProt P08581); experiment: NVS_ENZ_hMet: NovaScreen (NVS) Enzymatic Assay for human MET Proto-Oncogene, Receptor Tyrosine Kinase (MET) (AID 2283180)
How it was run: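 Cell-free MET kinase assay using recombinant protein and fluorescent substrate, with mobility-shift separation; read 1 h after dosing. Primary duplicate at 25 uM; actives in singleton concentration-response to 50 uM maximum. Signal loss versus DMSO.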

[10] = target: human Matrix Metalloproteinase-9 (MMP9), MMP9 (gene 4318) (UniProt P14780); experiment: NVS_ENZ_hMMP9: NovaScreen (NVS) Enzymatic Assay for human Matrix Metalloproteinase-9 (MMP9) (AID 2283190);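 further: cell-free recombinant MMP9 protease activity read by fluorescent substrate signal; active means inhibition seen as loss of fluorescence signal versus DMSO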
How it was run: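 Cell-free fluorescence-intensity enzyme activity assay using extracted protein, read 1 h after dosing. Loss of signal versus DMSO baseline indicates inhibition; primary screen in duplicate at 25 uM, actives followed up in concentration series.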

[11] = target: human Matrix Metalloproteinase-1 (MMP1), MMP1 (gene 4312) (UniProt P03956); experiment: NVS_ENZ_hMMP1: NovaScreen (NVS) Enzymatic Assay for human Matrix Metalloproteinase-1 (MMP1) (AID 2283181)
How it was run: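 Human MMP1 enzyme activity measured by fluorescence 1 h after dosing, cell-free, with a specific substrate. Screened in duplicate at 25 uM; hits (e.g. 30% inhibition) run in concentration-response up to 50 uM; loss of signal versus DMSO.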

[12] = target: human Phosphodiesterase 4A1 (PDE4A1), PDE4A (gene 5141) (UniProt P27815); experiment: NVS_ENZ_hPDE4A1: NovaScreen (NVS) Enzymatic Assay for human Phosphodiesterase 4A1 (PDE4A1) (AID 2283191)
How it was run: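 Cell-free recombinant human PDE4A1 with fluorescent substrate; product separated by electrophoretic mobility shift, 1 h. Screened at 25 uM, then up to 50 uM in concentration-response; loss of signal fitted against DMSO.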

[13] = target: human Phosphodiesterase 5 (PDE5), PDE5A (gene 8654) (UniProt O76074); experiment: NVS_ENZ_hPDE5: NovaScreen (NVS) Enzymatic Assay for human Phosphodiesterase 5 (PDE5) (AID 2283194)
How it was run: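 Recombinant human PDE5 with specific substrate, read 1 h after dosing by fluorescence with electrophoretic mobility-shift separation of substrate and product. Initial single-concentration duplicate screen at 25 uM, actives followed in concentration series; loss of activity versus DMSO.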

[14] = target: Collagenase 3 (Homo sapiens) (UniProt P45452); experiment: NVS_ENZ_hMMP13: NovaScreen (NVS) Enzymatic Assay for human Matrix Metalloproteinase-13 (MMP13) (AID 2283182)
How it was run: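 Recombinant MMP13 cleaving fluorescent substrate, cell-free, measured 1 h after dosing. Primary duplicate screen at 25 uM; actives tested in concentration-response up to 50 uM; loss of signal relative to DMSO.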

[15] = target: human Matrix Metalloproteinase-2 (MMP2), MMP2 (gene 4313) (UniProt P08253); experiment: NVS_ENZ_hMMP2: NovaScreen (NVS) Enzymatic Assay for human Matrix Metalloproteinase-2 (MMP2) (AID 2283184)
How it was run: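 Cell-free recombinant MMP2 activity with a fluorescent substrate, read 1 h after dosing. Primary screen in duplicate at 25 uM; actives then run in concentration series; loss of signal fitted versus DMSO.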

[16] = target: human Matrix Metalloproteinase-3 (MMP3), MMP3 (gene 4314) (UniProt P08254); experiment: NVS_ENZ_hMMP3: NovaScreen (NVS) Enzymatic Assay for human Matrix Metalloproteinase-3 (MMP3) (AID 2283185)
How it was run: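 Cell-free recombinant human MMP3 activity, fluorescence intensity read 1 h after dosing. Primary screen duplicate at 25 uM, actives retested in concentration series; loss of signal vs DMSO baseline.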

Chain of human Matrix Metalloproteinase-1 (MMP1), MMP1 (gene 4312) (P03956 whole entry, looked up): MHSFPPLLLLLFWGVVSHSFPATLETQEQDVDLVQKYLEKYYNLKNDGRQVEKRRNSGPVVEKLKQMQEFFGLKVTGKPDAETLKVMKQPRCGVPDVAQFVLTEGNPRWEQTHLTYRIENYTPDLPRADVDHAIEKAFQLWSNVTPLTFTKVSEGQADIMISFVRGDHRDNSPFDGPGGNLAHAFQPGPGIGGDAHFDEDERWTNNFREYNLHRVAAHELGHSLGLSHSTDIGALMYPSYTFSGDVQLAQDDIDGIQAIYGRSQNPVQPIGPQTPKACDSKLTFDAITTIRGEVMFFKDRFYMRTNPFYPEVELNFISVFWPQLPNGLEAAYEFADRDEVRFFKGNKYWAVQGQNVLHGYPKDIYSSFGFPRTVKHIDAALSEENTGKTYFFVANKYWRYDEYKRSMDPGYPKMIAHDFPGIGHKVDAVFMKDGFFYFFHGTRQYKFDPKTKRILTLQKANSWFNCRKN
Chain of Mitogen-activated protein kinase 3 (Homo sapiens) (P27361 whole entry, looked up): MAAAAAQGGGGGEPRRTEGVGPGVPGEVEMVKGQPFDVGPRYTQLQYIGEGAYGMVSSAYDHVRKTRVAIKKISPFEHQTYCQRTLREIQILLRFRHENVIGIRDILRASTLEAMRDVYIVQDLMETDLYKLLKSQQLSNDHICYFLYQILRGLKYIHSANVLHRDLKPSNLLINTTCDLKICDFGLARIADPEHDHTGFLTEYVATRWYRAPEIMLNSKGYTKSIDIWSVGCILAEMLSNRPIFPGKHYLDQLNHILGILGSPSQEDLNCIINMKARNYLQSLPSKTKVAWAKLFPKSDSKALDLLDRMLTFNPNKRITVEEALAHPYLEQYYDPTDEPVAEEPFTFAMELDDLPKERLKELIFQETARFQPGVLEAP
Chain of human Phosphoinositide 3-kinase alpha (PI3Ka), PIK3CA (gene 5290) (P42336 whole entry, looked up): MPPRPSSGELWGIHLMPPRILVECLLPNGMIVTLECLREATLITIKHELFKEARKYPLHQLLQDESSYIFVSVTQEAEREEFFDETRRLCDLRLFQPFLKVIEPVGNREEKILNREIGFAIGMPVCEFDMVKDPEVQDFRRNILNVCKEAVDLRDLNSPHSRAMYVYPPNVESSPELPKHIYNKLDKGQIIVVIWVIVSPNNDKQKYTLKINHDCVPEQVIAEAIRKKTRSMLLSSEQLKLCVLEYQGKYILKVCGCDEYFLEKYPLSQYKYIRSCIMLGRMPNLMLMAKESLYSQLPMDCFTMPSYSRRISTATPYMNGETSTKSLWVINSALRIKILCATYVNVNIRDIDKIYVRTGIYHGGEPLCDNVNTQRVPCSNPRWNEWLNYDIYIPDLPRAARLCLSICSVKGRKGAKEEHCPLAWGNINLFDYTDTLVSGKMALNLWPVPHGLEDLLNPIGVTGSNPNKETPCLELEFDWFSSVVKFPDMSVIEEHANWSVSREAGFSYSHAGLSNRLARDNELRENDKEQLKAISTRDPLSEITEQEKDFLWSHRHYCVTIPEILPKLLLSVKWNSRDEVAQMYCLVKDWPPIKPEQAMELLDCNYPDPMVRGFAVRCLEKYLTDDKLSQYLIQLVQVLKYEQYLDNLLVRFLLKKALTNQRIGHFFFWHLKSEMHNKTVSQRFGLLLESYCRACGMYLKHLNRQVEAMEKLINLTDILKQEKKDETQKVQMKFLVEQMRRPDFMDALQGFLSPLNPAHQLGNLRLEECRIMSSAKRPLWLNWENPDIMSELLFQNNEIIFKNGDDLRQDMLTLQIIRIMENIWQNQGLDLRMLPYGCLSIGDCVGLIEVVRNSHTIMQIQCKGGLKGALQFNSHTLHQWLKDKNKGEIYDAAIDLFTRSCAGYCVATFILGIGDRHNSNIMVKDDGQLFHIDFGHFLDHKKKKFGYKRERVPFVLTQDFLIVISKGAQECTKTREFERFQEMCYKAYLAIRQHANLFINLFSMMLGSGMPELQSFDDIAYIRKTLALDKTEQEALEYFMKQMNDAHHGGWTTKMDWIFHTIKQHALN
Chain of human Matrix Metalloproteinase-9 (MMP9), MMP9 (gene 4318) (P14780 whole entry, looked up): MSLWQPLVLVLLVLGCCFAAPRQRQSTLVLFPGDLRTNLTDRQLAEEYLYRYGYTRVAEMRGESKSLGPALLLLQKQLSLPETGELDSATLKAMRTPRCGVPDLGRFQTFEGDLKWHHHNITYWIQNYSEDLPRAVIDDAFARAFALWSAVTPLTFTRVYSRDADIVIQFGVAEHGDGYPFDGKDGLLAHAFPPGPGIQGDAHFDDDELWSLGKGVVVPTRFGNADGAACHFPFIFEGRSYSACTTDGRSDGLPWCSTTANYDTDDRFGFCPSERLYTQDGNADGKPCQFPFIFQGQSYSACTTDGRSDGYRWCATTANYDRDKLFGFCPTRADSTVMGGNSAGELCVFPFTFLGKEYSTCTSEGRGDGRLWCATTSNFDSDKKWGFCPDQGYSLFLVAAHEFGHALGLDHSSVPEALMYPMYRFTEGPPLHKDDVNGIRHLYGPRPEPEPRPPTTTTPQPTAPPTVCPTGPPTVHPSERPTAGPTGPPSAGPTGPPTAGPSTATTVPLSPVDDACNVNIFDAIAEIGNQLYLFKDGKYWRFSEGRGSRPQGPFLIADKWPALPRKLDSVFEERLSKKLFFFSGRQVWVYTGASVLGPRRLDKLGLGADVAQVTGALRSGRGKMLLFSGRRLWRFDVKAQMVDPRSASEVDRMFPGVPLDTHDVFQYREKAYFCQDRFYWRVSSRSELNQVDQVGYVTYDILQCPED
Chain of human Phosphodiesterase 10 (PDE10), PDE10A (gene 10846) (Q9Y233 whole entry, looked up): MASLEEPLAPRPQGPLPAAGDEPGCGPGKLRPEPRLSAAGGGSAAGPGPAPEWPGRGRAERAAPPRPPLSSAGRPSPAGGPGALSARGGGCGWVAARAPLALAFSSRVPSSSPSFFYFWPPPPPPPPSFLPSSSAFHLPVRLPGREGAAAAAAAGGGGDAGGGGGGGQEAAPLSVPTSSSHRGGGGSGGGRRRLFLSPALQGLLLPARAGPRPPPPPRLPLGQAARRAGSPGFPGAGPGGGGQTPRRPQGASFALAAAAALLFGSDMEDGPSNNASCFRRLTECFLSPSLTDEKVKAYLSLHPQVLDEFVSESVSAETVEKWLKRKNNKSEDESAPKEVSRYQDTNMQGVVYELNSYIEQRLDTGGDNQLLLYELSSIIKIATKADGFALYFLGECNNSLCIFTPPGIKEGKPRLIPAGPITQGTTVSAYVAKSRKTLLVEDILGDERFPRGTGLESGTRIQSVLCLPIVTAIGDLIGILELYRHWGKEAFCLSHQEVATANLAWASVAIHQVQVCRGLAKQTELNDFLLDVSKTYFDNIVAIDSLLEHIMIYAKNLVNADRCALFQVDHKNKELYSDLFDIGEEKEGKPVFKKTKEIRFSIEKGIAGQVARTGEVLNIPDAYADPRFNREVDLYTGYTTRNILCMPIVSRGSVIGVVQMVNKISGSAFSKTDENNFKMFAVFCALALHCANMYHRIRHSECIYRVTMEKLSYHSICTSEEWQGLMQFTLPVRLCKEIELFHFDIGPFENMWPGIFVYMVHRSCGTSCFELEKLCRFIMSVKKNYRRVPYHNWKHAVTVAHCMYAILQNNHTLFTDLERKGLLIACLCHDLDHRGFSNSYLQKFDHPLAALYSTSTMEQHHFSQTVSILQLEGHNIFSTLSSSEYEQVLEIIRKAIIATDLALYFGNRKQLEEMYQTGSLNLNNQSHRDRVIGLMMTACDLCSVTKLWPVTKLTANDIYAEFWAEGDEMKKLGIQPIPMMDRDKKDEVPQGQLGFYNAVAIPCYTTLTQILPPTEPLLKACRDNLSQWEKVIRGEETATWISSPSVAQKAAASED
Chain of human Ephrin type-A Receptor 1 (EphA1), EPHA1 (gene 2041) (P21709 whole entry, looked up): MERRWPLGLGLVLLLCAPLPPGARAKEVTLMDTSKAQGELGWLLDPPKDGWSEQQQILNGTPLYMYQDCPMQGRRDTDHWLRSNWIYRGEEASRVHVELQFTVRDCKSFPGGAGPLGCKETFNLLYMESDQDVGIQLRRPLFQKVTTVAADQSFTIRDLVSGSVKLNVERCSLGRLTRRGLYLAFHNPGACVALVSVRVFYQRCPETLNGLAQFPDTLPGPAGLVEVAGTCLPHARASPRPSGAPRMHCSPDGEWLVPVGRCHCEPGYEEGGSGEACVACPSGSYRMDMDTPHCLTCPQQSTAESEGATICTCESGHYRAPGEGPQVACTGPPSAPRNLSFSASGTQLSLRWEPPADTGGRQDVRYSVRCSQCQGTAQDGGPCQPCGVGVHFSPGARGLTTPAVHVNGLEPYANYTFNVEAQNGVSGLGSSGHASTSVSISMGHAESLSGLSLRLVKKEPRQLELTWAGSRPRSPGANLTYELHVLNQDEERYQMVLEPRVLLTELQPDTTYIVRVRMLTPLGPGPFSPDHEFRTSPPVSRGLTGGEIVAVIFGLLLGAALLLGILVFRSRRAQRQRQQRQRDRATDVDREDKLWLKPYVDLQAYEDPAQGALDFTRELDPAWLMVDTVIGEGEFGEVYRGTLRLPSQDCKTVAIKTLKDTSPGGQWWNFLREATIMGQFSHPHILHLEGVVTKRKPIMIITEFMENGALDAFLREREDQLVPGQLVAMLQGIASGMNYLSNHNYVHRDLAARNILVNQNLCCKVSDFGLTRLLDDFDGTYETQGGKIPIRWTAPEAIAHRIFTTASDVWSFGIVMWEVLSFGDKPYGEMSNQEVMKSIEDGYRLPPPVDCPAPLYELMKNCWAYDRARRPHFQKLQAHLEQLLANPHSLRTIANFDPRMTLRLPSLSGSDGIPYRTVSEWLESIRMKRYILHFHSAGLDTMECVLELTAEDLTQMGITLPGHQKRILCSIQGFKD
Chain of Glycogen synthase kinase-3 beta (Homo sapiens) (P49841 whole entry, looked up): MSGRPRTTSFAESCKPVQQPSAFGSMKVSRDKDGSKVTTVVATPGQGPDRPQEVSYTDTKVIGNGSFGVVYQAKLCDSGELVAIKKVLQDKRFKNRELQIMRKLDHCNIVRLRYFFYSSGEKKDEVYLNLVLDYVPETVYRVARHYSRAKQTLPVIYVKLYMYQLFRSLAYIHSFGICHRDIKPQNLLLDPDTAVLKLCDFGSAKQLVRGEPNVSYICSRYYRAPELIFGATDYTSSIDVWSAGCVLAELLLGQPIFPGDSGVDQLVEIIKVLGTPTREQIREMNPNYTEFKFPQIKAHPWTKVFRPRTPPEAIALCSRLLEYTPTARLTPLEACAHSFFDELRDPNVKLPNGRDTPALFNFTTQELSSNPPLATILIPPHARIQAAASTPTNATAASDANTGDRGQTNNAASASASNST

`Cn1sc(Cl)cc1=O` was tested, and the outcome [1] was “inactive” and the outcome [2] was “inactive”.

In the case of `COP(=S)(OC)Oc1cc(Cl)c(Cl)cc1Cl`, the outcome [3] was “inactive” and the outcome [4] was “inactive”.

With `O=[N+]([O-])c1ccc2c3c(cccc13)CC2` the outcome [3] was “inactive” and the outcome [4] was “inactive”.

With `O=C1C2(Cl)C3(Cl)C4(Cl)C(Cl)(Cl)C5(Cl)C3(Cl)C1(Cl)C5(Cl)C24Cl` (centres undefined) the outcome [5] was “inactive”, the outcome [6] was “inactive” and the AC50 [7] was 5.85 µM (active).

In the case of `CCNc1nc(NC(C)(C)C)nc(SC)n1`, the outcome [4] was “inactive”.

For `CC(C)c1ccc(CO)cc1`, the outcome [8] was “inactive”.

`O=Cc1cccc(Oc2ccccc2)c1` was tested, and the outcome [8] was “inactive”.

With `ClC1=C(Cl)[C@]2(Cl)[C@@H]3[C@@H](Cl)[C@@H](Cl)C[C@@H]3[C@@]1(Cl)C2(Cl)Cl` the outcome [8] was “inactive”.

In the case of `CC(C)C1CCC(Cc2ccc(Cl)cc2)C1(O)Cn1cncn1` (centres undefined), the outcome [4] was “inactive”.

In the case of `CC(C)(C)c1cc(O)ccc1O`, the outcome [9] was “inactive”.

For `Clc1ccc(C2(Cn3cncn3)CC(Br)CO2)c(Cl)c1` (centres undefined), the outcome [10] was “inactive”.

With `CCN1CCC2(CC1)COc1cc3c(cc12)N(C(=O)c1ccc(-c2ccc(-c4nnc(C)o4)cc2C)cc1)CC3` the outcome [11] was “inactive”, the AC50 [10] was 4.37 µM (active) and the AC50 [12] was 10.2 µM (active). For the same molecule, the outcome [13] was “inactive”.

For `C[C@@H]1C[C@@H]([C@H](O)CC2CC(=O)NC(=O)C2)C(=O)[C@@H](C)C1`, the outcome [2] was “inactive”.

In the case of `O=C(O)C(Cl)(Cl)Cl`, the outcome [11] was “inactive”.

`ClCCBr` was tested, and the outcome [8] was “inactive” and the AC50 [4] was 0.383 µM (active).

For `Nc1cccc2ccccc12`, the AC50 [8] was 9.86 µM (active).

`CC12CC1(C)C(=O)N(c1cc(Cl)cc(Cl)c1)C2=O` (centres undefined) was tested, and the AC50 [2] was 40.6 µM (active).

With `C=C(C)C(=O)[O][Sn]([CH2]CCC)([CH2]CCC)[CH2]CCC` the AC50 [11] was 3.07 µM (active).

With `Nc1ncc([N+](=O)[O-])s1` the outcome [8] was “inactive”.

With `CCOC(=O)/C=C(C)/C=C/C[C@@H](C)CCCC(C)C` the outcome [10] was “inactive”.

In the case of `Nc1ccc(Cl)cc1C(=O)c1ccccc1`, the outcome [8] was “inactive”.

`O=C(OC1CCCCC1)c1ccccc1C(=O)OC1CCCCC1` was tested, and the AC50 [10] was 1.86 µM (active).

In the case of `O=C(O)C(F)(F)C(F)(F)C(F)(F)C(F)(F)C(F)(F)C(F)(F)C(F)(F)C(F)(F)C(F)(F)C(F)(F)F`, the AC50 [14] was 23.3 µM (active), the AC50 [15] was 21.9 µM (active) and the AC50 [16] was 10.3 µM (active).

`CN(CCCC(=O)c1cccnc1)N=O` was tested, and the outcome [8] was “inactive”.

`ClC1=C(Cl)[C@]2(Cl)[C@H]3[C@H]([C@H]4C=C[C@H]3C4)[C@@]1(Cl)C2(Cl)Cl` was tested, and the AC50 [10] was 102 µM (active).

With `O=C(Cl)c1ccc(Cl)cc1` the outcome [8] was “inactive”.

With `CCCCC(CC)CO[N+](=O)[O-]` (centres undefined) the outcome [8] was “inactive”.

With `CN(C)P(=O)(N(C)C)N(C)C` the AC50 [10] was 6.94 µM (active).
